Screening data as filed in PubChem.
An excerpt weighted towards active compounds, which were near 3.7% of everything screened.
GPR7 antagonist: GPR7 receptor antagonists, primary screen, cell-based, fluorescence, single concentration; AID 1861, 2009; GPR7-expressing cells, fluorescence antagonist assay; inhibition, % at 4.4 µM; hit rate 1.1% among 290,000; Neuropeptides B/W receptor type 1 (Homo sapiens), P48145; in the data active = inhibition above about 16%, passing the limit was not always enough;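 also: cells stimulated with the agonist NPW; 0% = agonist with vehicle and 100% = vehicle without agonist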
TMEM16A inh: TMEM16A chloride channel inhibitors, primary screen, cell-based, HTS | Anoctamin-1 (Mus musculus), Q8BHY3 | HEK293 TMEM16A/YFP iodide influx fluorescence, ionomycin | normalized B-score (activity score, 25-100; higher = stronger inhibition) at 10 µM | hit rate 1.2% among 310,000;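 active = ratio plate-corrected score three or more library SD toward inhibition, starting fluorescence score within five deviations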;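 also: score derived from kinetic fluorescence span divided by baseline fluorescence per well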
Target sequence (Q8BHY3 whole entry, looked up): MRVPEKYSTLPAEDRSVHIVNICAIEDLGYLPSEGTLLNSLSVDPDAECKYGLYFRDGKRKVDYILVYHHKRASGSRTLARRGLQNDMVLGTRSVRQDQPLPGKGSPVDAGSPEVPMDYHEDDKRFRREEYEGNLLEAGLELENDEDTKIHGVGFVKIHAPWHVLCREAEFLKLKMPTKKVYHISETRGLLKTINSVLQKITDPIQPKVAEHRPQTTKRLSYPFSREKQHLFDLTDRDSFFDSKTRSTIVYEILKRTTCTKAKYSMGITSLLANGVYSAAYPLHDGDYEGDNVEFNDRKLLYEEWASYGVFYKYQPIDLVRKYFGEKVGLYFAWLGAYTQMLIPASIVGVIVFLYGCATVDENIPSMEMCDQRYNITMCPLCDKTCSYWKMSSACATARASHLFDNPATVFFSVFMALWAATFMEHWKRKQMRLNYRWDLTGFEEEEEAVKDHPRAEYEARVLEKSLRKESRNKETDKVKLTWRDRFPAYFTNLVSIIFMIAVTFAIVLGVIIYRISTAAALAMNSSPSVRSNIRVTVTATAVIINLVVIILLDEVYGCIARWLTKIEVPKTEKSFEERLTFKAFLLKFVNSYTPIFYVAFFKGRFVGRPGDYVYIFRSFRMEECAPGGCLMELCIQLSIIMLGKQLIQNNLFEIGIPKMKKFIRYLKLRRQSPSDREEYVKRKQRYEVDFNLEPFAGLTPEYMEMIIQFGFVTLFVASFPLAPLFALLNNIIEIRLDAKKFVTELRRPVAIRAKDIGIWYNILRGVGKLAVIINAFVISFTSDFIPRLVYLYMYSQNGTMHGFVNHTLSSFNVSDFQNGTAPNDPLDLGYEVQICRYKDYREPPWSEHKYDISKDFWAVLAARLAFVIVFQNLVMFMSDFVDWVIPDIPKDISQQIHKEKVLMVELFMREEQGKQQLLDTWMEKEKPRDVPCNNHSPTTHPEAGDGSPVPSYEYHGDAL
CHT inh: inhibitors of human choline transporter CHT; CHT-expressing cells, membrane potential dye, choline response; stronger effect = lower value; B-score at 10 µM; hit rate 0.86% among 310,000;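 active = B-score over 3 SD under the library average, and starting fluorescence ratio not unusually high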;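 also: choline stimulus applied at its EC90 after an EC20 pre-addition; B-score computed on integrated fluorescence ratio after choline addition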
Kir21 inh: inhibitors of mouse Kir2.1 inward-rectifier potassium channel | Inward rectifier potassium channel 2 (Mus musculus), P35561 | HEK293-Kir2.1, FluxOR thallium flux fluorescence; stronger effect = lower value | B-score at 10 µM | hit rate 0.85% among 310,000;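 active = fluorescence ratio B-score at or below minus 3 SD of library scores, with starting-brightness B-score within 2 SD, cut at about -4.2 in these data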;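 also: channel flux triggered by added potassium and thallium sulfate stimulus; B-score of peak minus minimum fluorescence over baseline after thallium stimulus; more negative B-score means stronger Kir2.1 block with less thallium influx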
ANO1 activ: TMEM16A chloride channel activators or potentiators, primary screen, cell-based, HTS; Anoctamin-1 (Mus musculus), Q8BHY3; HEK293 TMEM16A/YFP-H148Q/I152L, iodide quench fluorescence; stronger effect = lower value; B-score at 10 µM; hit rate 0.3% among 340,000;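 active = fluorescence-ratio B-score plate-corrected deviation score at least 3 library SD below zero, with starting fluorescence score within 5 deviations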;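 also: channel opened by trigger with iodide after compound preincubation; score built on the fluorescence ratio of max minus min over baseline; more negative score means more quench and so TMEM16A activation or potentiation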
CHT allo act: CHT positive allosteric modulators, primary screen, cell-based, membrane potential dye, choline EC20; hit rate 0.49% among 310,000; B-score at 10 µM; AID 488977, 2010; High affinity choline transporter 1 (Homo sapiens), Q9GZV3; CHT-expressing cells; stronger effect = higher value; LV-AA mutant CHT in HEK293 cells;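 active = initial fluorescence not abnormally high and integrated response B-score, plate-corrected, over 3 SD above library mean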
* = called active by the depositor.

Screening Cc1cccc(S(=O)(=O)Nc2nc3ccccc3nc2Nc2cccc(C(=O)O)c2)c1 returned GPR7 antagonist -8.8, TMEM16A inh inactive, CHT inh inactive, Kir21 inh 0.82, ANO1 activ inactive and CHT allo act inactive.
Screening Cc1[nH]c2ccccc2c1SCC(=O)N1CCCc2ccccc21 returned GPR7 antagonist -3.9, TMEM16A inh inactive, CHT inh inactive, Kir21 inh -7.8*, ANO1 activ inactive and CHT allo act inactive.
For C=CCOc1ccc(Br)cc1CNC(C)(C)C the results were GPR7 antagonist 1.9, TMEM16A inh inactive, CHT inh inactive, Kir21 inh -2.61, ANO1 activ inactive and CHT allo act inactive.
O=C(c1ccco1)N1CCN(S(=O)(=O)c2c(Cl)cccc2Cl)CC1 was read as GPR7 antagonist -12.3, TMEM16A inh inactive, CHT inh inactive, Kir21 inh -0.01, ANO1 activ inactive and CHT allo act inactive.
For CCOc1cc(C)c(Cl)cc1S(=O)(=O)NCc1ccc2c(c1)OCO2 the results were GPR7 antagonist -1.4, TMEM16A inh inactive, CHT inh inactive, Kir21 inh -6.56*, ANO1 activ inactive and CHT allo act inactive.
COc1ccc(C(=O)NNC(=O)c2cccs2)cc1S(=O)(=O)N1CCOCC1 was read as ANO1 activ inactive.
For S=C(NCc1ccccc1)NC1CCCc2ccccc21 (stereo not drawn) the results were GPR7 antagonist -3.4, TMEM16A inh inactive, CHT inh inactive, Kir21 inh -6.22*, ANO1 activ inactive and CHT allo act inactive.
`Cc1ccccc1S(=O)(=O)Oc1cccc2c(O)cccc12` gave GPR7 antagonist 1.4, TMEM16A inh inactive, CHT inh inactive, Kir21 inh -4.28*, ANO1 activ inactive and CHT allo act inactive.
Screening CC(=O)C1=C(O)C(=O)N(c2ccc(O)cc2)C1c1ccccc1 (stereo not drawn) returned GPR7 antagonist -2.8, TMEM16A inh inactive, CHT inh inactive, Kir21 inh 0, ANO1 activ inactive and CHT allo act inactive.
`Cc1c(NC(=O)C(C)OC(=O)c2cc(Cl)ccc2O)c(=O)n(-c2ccccc2)n1C` (stereo not drawn) gave GPR7 antagonist 1.5, TMEM16A inh inactive, CHT inh inactive, Kir21 inh 1.6, ANO1 activ inactive and CHT allo act inactive.
For Cn1cnc(S(=O)(=O)Nc2ccc(OC(F)(F)F)cc2)c1 the results were GPR7 antagonist -16.0, TMEM16A inh inactive, CHT inh inactive, Kir21 inh 0.01, ANO1 activ inactive and CHT allo act inactive.
For Cc1ccc2cccc(S(=O)(=O)Nc3ccc4c(c3)OCO4)c2n1 the results were GPR7 antagonist -19.9, TMEM16A inh inactive, CHT inh inactive, Kir21 inh -5.32*, ANO1 activ inactive and CHT allo act inactive.
`C[C@H]1COC2=C1C(=O)C(=O)c1c2ccc2c1CCCC2(C)C` gave GPR7 antagonist -6.4, TMEM16A inh inactive, CHT inh inactive, Kir21 inh -5.44*, ANO1 activ inactive and CHT allo act inactive.
Screening Cc1ccc(Cl)cc1NC(=O)NCc1cccnc1 returned GPR7 antagonist 8.7, TMEM16A inh inactive, CHT inh inactive, Kir21 inh -0.65, ANO1 activ inactive and CHT allo act inactive.
Screening O=C(Cc1ccccc1)Nc1ccccc1N1CCN(c2ccccc2)CC1 returned GPR7 antagonist -0.1, TMEM16A inh inactive, CHT inh inactive, Kir21 inh -0.12, ANO1 activ inactive and CHT allo act inactive.
`Cc1oc(-c2ccc(Cl)cc2)nc1CN1CCCC(C(=O)NC2CC2)C1` (stereo not drawn) gave GPR7 antagonist -3.1, TMEM16A inh inactive, CHT inh inactive, Kir21 inh 1, ANO1 activ inactive and CHT allo act inactive.
For CC(CC(=O)NC1CCCCC1)S(=O)(=O)c1ccc2c(c1)NC(=O)CO2 (stereo not drawn) the results were GPR7 antagonist -3.8, TMEM16A inh inactive, CHT inh inactive, Kir21 inh -0.76, ANO1 activ inactive and CHT allo act inactive.
Screening Cn1c(=O)n(C)c2cc(NS(=O)(=O)c3ccc(C(C)(C)C)cc3)ccc21 returned GPR7 antagonist -12.7, TMEM16A inh 25*, CHT inh inactive, Kir21 inh -2.7, ANO1 activ inactive and CHT allo act inactive.
For Cc1cccc(C)c1NC(=O)NC1(C(=O)N2CCOCC2)CCCCC1 the results were GPR7 antagonist -17.6, TMEM16A inh inactive, CHT inh inactive, Kir21 inh -1.87, ANO1 activ inactive and CHT allo act inactive.
CCN(CC(=O)Nc1ccc(N2CCOCC2)cc1)C(=O)Cc1ccccc1 was read as ANO1 activ -32.4*.
Cc1cc(C)c(C#N)c(Nc2cccc(C)c2C)n1 was read as GPR7 antagonist 1.9, TMEM16A inh inactive, CHT inh inactive, Kir21 inh 0.07, ANO1 activ inactive and CHT allo act inactive.
For COc1ccccc1C1(CCNC(C)c2cccs2)CCOC(C(C)C)C1 (stereo not drawn) the results were GPR7 antagonist 19.8*, TMEM16A inh inactive, CHT inh inactive, Kir21 inh -8.9*, ANO1 activ inactive and CHT allo act inactive.
For CC(C)c1ccc(NC2CCCN(C(=O)C3=NN(C)C(=O)CC3)C2)cc1 (stereo not drawn) the results were GPR7 antagonist -14.2, TMEM16A inh inactive, CHT inh inactive, Kir21 inh -0.83, ANO1 activ inactive and CHT allo act inactive.
Screening Cc1ccc(C(=O)CN(C(=O)c2ccc(Cl)c(Cl)c2)N2C(=O)C3CCCCC3C2=O)cc1C (stereo not drawn) returned GPR7 antagonist -7.7, TMEM16A inh inactive, CHT inh inactive, Kir21 inh 1.29, ANO1 activ -5.52* and CHT allo act inactive.
CCCCNc1nc2c(c(=O)n(C)c(=O)n2C)n1CCC was read as TMEM16A inh inactive, CHT inh inactive, Kir21 inh 0.07, ANO1 activ inactive and CHT allo act inactive.
CC(=O)c1ccc(N2CCN(C(=O)CCS(=O)(=O)c3ccc4c(c3)NC(=O)CS4)CC2)cc1 was read as GPR7 antagonist -9.5, TMEM16A inh inactive, CHT inh inactive, Kir21 inh 0.13, ANO1 activ inactive and CHT allo act inactive.
`CNCCCCOc1ccccc1-c1ccccc1` gave GPR7 antagonist 8.2, TMEM16A inh inactive, CHT inh inactive, Kir21 inh -6.42*, ANO1 activ inactive and CHT allo act inactive.
For COc1ccccc1C1=NOC(COc2ccc3c(C)cc(=O)oc3c2)C1 (stereo not drawn) the results were GPR7 antagonist 14.9, TMEM16A inh inactive, CHT inh -8.47*, Kir21 inh 0.83, ANO1 activ inactive and CHT allo act inactive.
